“And” between values parts separate entries of the source, which are not always exact repeats. Equal values may be shown once. Inconclusive results are not listed. Entries that show only a call come without a potency. The source made the active and inactive calls. Calls follow the shape of the dose curve; as a rule, active = well fitted cell-killing curve with a large enough effect in the repeat runs; inconclusive = weak or mixed curves, or effect the other way; inactive = no such curve, though single readings can be large or run the other way.
Potency is read from the fitted curve at half-maximal effect.

This test is described as follows: qHTS assay to identify small molecule antagonists of the sonic hedgehog signaling (Shh) pathway - cell viability counter screen (AID 1259367). Also: nearly all actives have a fitted effect of over 55% in size. Conditions: NIH/3T3 Gli1-Luc viability, CellTiter-Fluor, 24 h; series mostly up to 92.4 µM. From the text: National Center for Advancing Translational Sciences [NCATS]
NIH Chemical Genomics Center [NCGC]
U.S. Environmental Protection Agency [EPA]
National Institutes of Environmental Health Sciences [NIEHS]
National Toxicology Program [NTP]
U.S. Food and Drug Administration [FDA]
The sonic hedgehog (Shh) pathway is essential for normal embryonic development. Dysregulation of the Shh pathway can cause severe developmental defects in organs. Therefore chemicals that interfere with the pathway are potential developmental toxicants. A cell line designated 3T3Gli1-Luc (DMB/OARSA/CFSAN/FDA, Laurel, MD), a NIH/3T3 derived clone containing stably integrated Gli1-Luc reporter is used to detect chemical interference of the Shh pathway, by changes in the expression of the firefly Luc gene under the control of the Gli1 transcriptional response element. This cell line was used to screen Tox21 libraries for identifying and prioritizing the potential developmental toxicants that interfere Shh pathway. Conditioned medium-stimulated mode was used to screen for chemicals inhibiting Shh signaling. The cytotoxicity of the compounds was tested in parallel by measuring the cell viability using CellTiter-Fluor assay system (Promega, Madison, WI) in the same wells.
Tox21 Assay Protocol Summary:
3T3 Gli1-Luc cells were dispensed at 2,000 per well in 5uL of culture medium into white solid bottom 1536-well plates (Greiner Bio-One, Monroe, NC) using a Multidrop Combi (Thermo Scientific, Waltham, MA) dispenser. The assay plates were incubated at 37 C and 5% CO2 for 4hr, and then 23nL of compounds dissolved in DMSO and positive control were transferred using a Pintool station (Wako, San Diego, CA). The compound transfer was followed by the addition of 1ul conditioned medium or assay buffer using two separate tips of Flying Reagent Dispenser (FRD, Aurora Discovery, San Diego, CA). The assay plates were incubated at 37C and 5% CO2 for 24hr. For viability read, after 23hr of compound treatment, 1uL of CellTiter-Fluor reagent (Promega Corporation, Madison, WI) was added to each well of the assay plates using Flying Reagent Dispenser (FRD, Aurora Discovery, San Diego, CA) and incubated the assay plates at 37C for 1hr. The fluorescence signal was quantified using a ViewLux plate reader (Perkin Elmer, Shelton, CT).
Consider `CCOP(=S)(S)OCC`, for which the Potency entry is “inactive”.
For `CCOP(=S)(OCC)SCSc1cc(Cl)ccc1Cl` the value was “inactive”.
The same measure for `CCC[N+](CCC)(CCC)CCC`: “inactive”.
The same measure for `CN(C)N`: “inactive”; for `OCCSSCCO`: “inactive”.
Take `C[C@@H]1C[C@@H]([C@H](O)CC2CC(=O)NC(=O)C2)C(=O)[C@@H](C)C1`: the Potency was 136 nM (active) and 969 nM (active).
For `CC[N+]1(C)CCCC(OC(=O)C(O)(c2ccccc2)c2ccccc2)C1` (stereo not given) the value was “inactive”; for `CCCN(CCOc1c(Cl)cc(Cl)cc1Cl)C(=O)n1ccnc1`, “inactive”; for `CCCCCCCCCCCCN(C)C`, “inactive”.
For `O=C(NCNC(=O)NC1C(=O)NC(=O)N1CO)NC1C(=O)NC(=O)N1CO` (stereo not given) the value was “inactive”; for `CN(C)c1ccc(N=O)cc1`, 24.4 µM (active) and 27.3 µM (active).
The same measure for `O=C(O)c1cc(Cl)ccc1Cl`: “inactive”.
Turning to `CC(C)(C)NCC(O)c1cc(Cl)c(N)c(C(F)(F)F)c1` (stereo not given), the Potency is 9.44 µM (active).
In the case of `CCCC(C)(COC(N)=O)COC(=O)NC(C)C` (stereo not given), the Potency result is “inactive”.
For `C[N+]1(CCF)[C@@H]2CC[C@H]1CC(OC(=O)C(O)(c1ccccc1)c1ccccc1)C2` (stereo not given in full) the value was “inactive”; for `CCCCNC(=O)OCC#CI`, 54.2 µM (active) and 61.1 µM (active); for `COc1cc(CC#N)cc(OC)c1OC`, “inactive”.
For `C=CCc1ccc(OC(=O)Cc2ccccc2)c(OC)c1` the value was “inactive”.
For `CCC(=O)O[C@@H]1C=C2CCC3C(CCC4(C)C3CC[C@@H]4OC(=O)CC)C2CC1` (stereo not given in full), the Potency result was “inactive”.
The same measure for `Cc1nnc(-c2ccccc2)c(=O)n1N`: “inactive”; for `CCCBr`: “inactive”.
For `CCCC[N+]1(C)[C@@H]2CC(OC(=O)[C@H](CO)c3ccccc3)C[C@H]1[C@@H]1O[C@@H]12` (stereo not given in full) the value was “inactive”.
The same measure for `O=C(O)c1cc(I)cc(I)c1I`: “inactive”.
Regarding `CC(=O)OC(c1ccccc1)C(Cl)(Cl)Cl` (stereo not given), the Potency entry is “inactive”.
For `CC(C)(C)N(NC(=O)c1ccc(Cl)cc1)C(=O)c1ccccc1` the value was 3.83 µM (active); for `CON(C)C(=O)Nc1ccc(Cl)cc1`, “inactive”.
For `CCCCCCCCCCCC[N+](C)(C)CCOc1ccccc1` the value was 48.6 µM (active); for `NCCc1cc(O)c(O)cc1O`, “inactive”.
For `CCNC(=O)NC(=O)/C(C#N)=N/OC` the value was “inactive”.
Consider `Cc1ccc2c(C)cccc2c1`, for which the Potency entry is “inactive”.
The same measure for `C[N+]1(CCC(C(N)=O)(c2ccccc2)c2ccccc2)CCCCC1`: “inactive”; for `CC(Cc1ccccc1)NCc1ccccc1Cl` (stereo not given): “inactive”; for `O=C(O)CCCOc1ccc(Cl)cc1Cl`: “inactive”.
The same measure for `Cc1ccccc1`: “inactive”; for `CCOC(=O)c1cncn1C(C)c1ccccc1` (stereo not given): “inactive”; for `C[CH2][Hg][S]c1ccccc1C(=O)O`: 1.93 µM (active) and 5.96 µM (active).
The same measure for `CN1CC[C@]23c4c5ccc(O)c4O[C@H]2[C@@H](O)C=C[C@H]3[C@H]1C5`: “inactive”; for `CC(C)C1(C)N=C(c2ncccc2C(=O)O)NC1=O` (stereo not given): “inactive”; for `N#CC1(N=NC2(C#N)CCCCC2)CCCCC1`: “inactive”.
On to `C=CCSSCC=C`, for which the Potency result was “inactive”.

Values taken from PubChem BioAssay (Tox21).
